KB-3-1 tox: KB-3-1 parental cell cytotoxicity | KB-3-1 viability, CellTiter-Glo ATP luminescence, 72 h | Potency, µM (top dose mostly 46.1 µM), most hits filed as cytotoxic | 400,000 compounds, 1.4% hits; also: % is scaled to controls: 0 for no effect and ±100 for the full control effect; nearly all actives have a fitted effect of over 60% in size
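Cells are dispensed, compounds pinned in, plates held at 37 °C for 72 h, then CellTiter-Glo is added and luminescence read after 10 minutes. Cell line: parental KB-3-1 in phenol-red-free DMEM, 10% FBS.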
ELG1 DNA repair: inhibitors of ELG1-dependent DNA repair in HEK293T cells. HEK293T ELG1-luciferase reporter, luminescence, 16 h; DNA damage induced by 5-fluorouridine. Potency, µM (titrated, usually from 46.1 µM), for inactives: at the highest dose activity change, negative = inhibition, hits mostly inhibitors. 330,000 compounds, 2.3% hits; also: % is scaled to controls: 0 for no effect and ±100 for the full control effect; nearly all actives have a fitted effect of over 55% in size
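HEK293T cells expressing luciferase-tagged ELG1 (2,000/well) received 5-Fluorouridine plus compound or DMSO for 16 hr at 37 °C. Luciferase was read by ONE-Glo luminescence after 30 min at room temperature.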
SW480 rereplic: induces DNA re-replication in SW480 colon adenocarcinoma cells | 340,000 compounds, 1.8% hits | Potency, µM (series often up to 46.1 µM), inactives show top-dose re-replication activation, most hits filed as activators | AID 624297 | SW480 DNA re-replication, Hoechst DNA content imaging, 48 h; also: % of control where 0% means no effect; nearly all actives have a fitted effect of over 55% in size
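Treated cells incubate 48 hr (37 C, 5% CO2), are stained 40 min with Hoechst, and nuclear fluorescence is enumerated; a rise in nuclei with high DNA signal marks re-replication.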
KB-V1 cytotox: kills drug-selected multidrug resistant KB-V1 cells; KB-V1 MDR cells viability, CellTiter-Glo, 72 h; Potency, µM (top dose mostly 46.1 µM), usual class: cytotoxic; 400,000 compounds, 3.4% hits; AID 1347076; also: % is scaled to controls: 0 for no effect and ±100 for the full control effect; nearly all actives have a fitted effect of over 60% in size
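Cytotoxicity via CellTiter-Glo luminescence after 72 h compound exposure at 37 degrees C. Cells: drug-selected KB-V1 line, DMEM phenol-red free plus 10% FBS. Compounds tested at multiple concentrations; normalized data fitted to concentration-effect curves.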
MCF10A rerep: inducers of DNA re-replication in MCF 10A breast cells; MCF 10A DNA re-replication, Hoechst nuclear intensity, 48 h; Potency, µM (series often up to 46.1 µM), inactives show at the highest dose activity, positive = re-replication, hits mostly activators; 350,000 compounds, 2.9% hits; AID 624296; also: % of control where 0% means no effect; nearly all actives have a fitted effect of over 50% in size
Numbers without * were called inactive; i = inactive; u = inconclusive; x = no result given. Only some compounds are listed: those with a hit (about 8.2% of all), similar ones and a draw of the others. Calls follow the shape of the dose curve; as a rule, active = well fitted curve in the direction sought with a large enough effect; inconclusive = small, poorly fitted or top-dose-only effect, or another doubt; inactive = no such curve, though single readings can be large; an effect the other way counts as inactive or inconclusive. Potency is read from the fitted curve at half-maximal effect.

SMILES	KB-3-1 tox	ELG1 DNA repair	SW480 rereplic	KB-V1 cytotox	MCF10A rerep
Fc1cccc(CN2CCc3nc(Nc4ccc5c(c4)OCCO5)ncc3C2)c1F	i	x	x	i	x
Cc1noc(C)c1COc1ccccc1C(=O)N1CCN(S(=O)(=O)c2ccccc2F)CC1	i	u	1.6%	u	2.4%
CCn1c2ccccc2c2cc(/C=N/NC(=O)c3cc(O)cc(O)c3)ccc21	u	u	-1.7%	i	u
Cc1cccc(NC(=S)NCC23C=CC(O2)C2C(=O)N(c4ccc(Cl)cc4)C(=O)C23)c1 (centres undefined)	i	-4.2%	u	u	u
COC(=O)NC(NC(=S)Nc1ccc([N+](=O)[O-])cc1)C(Cl)(Cl)Cl (centres undefined)	u	u	15.8%	20.6µM*	23.1%
COC(=O)c1ccccc1-c1ccc(/C=N/NC(=O)c2cc3ccccc3o2)o1	u	u	-0.5%	13µM*	u
CCOC(=O)N1CCN(C(=O)c2ccc(Cn3c(=S)[nH]c4ccc(Br)cc4c3=O)cc2)CC1	u	7.3µM*	u	i	4.4%
Cc1nc(C(F)(F)F)ccc1C(=O)N1CCCCC1	i	-5.7%	-5.3%	i	-1.3%
Nc1c(C(=O)Nc2ccc3c(c2)OCCO3)nnn1Cc1cccc(Cl)c1	16.4µM*	u	-91.4%	i	u
C(=C\c1ccccc1)/CSc1nnc(-c2ccccn2)n1Cc1ccco1	5.8µM*	-2.4%	20.6µM*	u	7.94µM*
NC(=S)Cc1ccc(Cl)cc1Cl	i	-4.4%	-9.9%	i	-1.3%
CN1CCC(=C2c3ccccc3C=Cc3ccccc32)CC1	i	0.8%	u	u	u
O=C1CCCC2=C1C(c1cccc(O)c1)c1c(ccc3ncccc13)N2 (centres undefined)	i	u	u	i	18.4µM*
Cc1ccc2oc(=O)c3cc(C(=O)N(Cc4ccccc4)C(C)C)sc3c2c1	i	x	x	i	x
CCn1cc([N+](=O)[O-])c(C(=O)Nc2ccn(C34CC5CC(CC(C5)C3)C4)n2)n1	i	7.8%	-0.1%	i	16.4%
COc1cc(/C=C2/SC(=S)N(c3c(C)n(C)n(-c4ccccc4)c3=O)C2=O)ccc1O	i	-2.6%	-2.6%	i	u
N#CCCNC(=O)Cn1c(COc2ccc(Cl)cc2)nc2ccccc21	i	u	5.2%	i	u
COc1ccc(-c2ccc(C(=O)C3CC3)cc2)cc1	i	u	-0.7%	u	6.0%
C#CC(C)(CC)NC(=O)c1cc2c(n(-c3ccc(Cl)cc3)c1=O)CC(C)(C)CC2=O (centres undefined)	i	x	x	u	x
CC1(C)C2([N+](=O)[O-])CN(CCO)CC1([N+](=O)[O-])CN(CCO)C2	i	0.5%	2.5%	i	-2.9%
COc1cccc(C2CC(c3cccs3)=NN2C(=O)CSc2nc3ccccc3s2)c1OC (centres undefined)	u	-16.6%	u	11.6µM*	u
CCN(CC)C(=O)CSc1nc2ccccc2c(=O)n1CCC(=O)NCc1ccc(F)cc1	i	11.6µM*	-21.1%	i	6.0%
Cc1ccc2nc3c(cc(C(=O)NCCc4ccccc4)c(=N)n3CCCN3CCOCC3)c(=O)n2c1	i	-1.5%	4.61µM*	i	4.61µM*
COc1ccc(/C=N/NC(=O)c2nc(-c3ccccc3)cc(-c3ccccc3)n2)cc1OC	i	4.11µM*	-3.1%	i	-7.7%
Clc1ccc(-c2nc(N3CCCCC3)nc3ccccc23)cc1	i	-1.5%	12.6µM*	i	7.94µM*
SMILES	KB-3-1 tox	ELG1 DNA repair	SW480 rereplic	KB-V1 cytotox	MCF10A rerep
Cc1cccn2c(=O)c3cc(C(=O)NCC4CCCO4)c(=N)n(CCN4CCOCC4)c3nc12 (centres undefined)	i	-7.4%	16.4µM*	i	14.6µM*
Cc1cc(C)c(CSc2ncc(-c3ccc([N+](=O)[O-])cc3)[nH]2)c(C)c1	u	-16.6%	u	23.1µM*	18.4µM*
O=C1C=CC(=C(c2ccc(O)cc2)c2ccc(O)cc2)C=C1	5.8µM*	13µM*	u	u	6.51µM*
CN(C)/C=N/c1nc2nccc(-c3ccc(F)cc3)n2n1	i	25.8%	-5.0%	i	-35.8%
Cc1ccc(NC(=O)CSc2nc3ccccc3c3nc4ccccc4n23)cc1	0.92µM*	9.7%	0.651µM*	1.64µM*	1.46µM*
Cc1ccc(OCC(=O)OC(C)CN2CCCCC2)cc1 (centres undefined)	i	-2.9%	-100.1%	i	1.03µM*
O=C(NC(Cc1ccccc1)c1ccc2c(c1)OCCCO2)c1ccccc1F (centres undefined)	i	-2.4%	1.8%	16.4µM*	4.4%
CC1(OC(=O)C2CCCC2)C(=O)C=C2C=C(c3ccsc3)N(C3CCCCC3)C=C2C1=O (centres undefined)	20.6µM*	-4.6%	-11.9%	i	5.4%
COc1ccc(NC(=O)Nc2ccc3c(c2)CCC3)cc1OC	i	20.9%	1.5%	i	1.6%
C=CC[C@H](CC(=O)N(CCO)Cc1ccccc1)C(=O)N[C@H](COC(=O)[C@@H](CC=C)Cc1ccc(F)cc1)Cc1ccccc1	u	20.6µM*	17.1%	u	5.1%
O=P(OC1CCCCC1)(OC1CCCCC1)C(O)c1cccnc1 (centres undefined)	u	-1.8%	-7.7%	i	1.0%
CC1(C(=O)NCc2ccccc2)CCC(=O)N1CCCn1ccnc1 (centres undefined)	i	x	x	i	x
CC(=O)N1CCc2c(sc(NC(=O)C3CC3)c2-c2nc3ccccc3s2)C1	u	u	u	i	23.1µM*
Cc1cc(C)nc(NC(=O)c2ccc(COc3ccccc3Cl)cc2)c1	u	0.0%	12.7%	i	3.66µM*
NC(N)=N/N=C/c1cc([N+](=O)[O-])ccc1O	i	10.7%	x	i	-2.9%
O=C(NCc1ccccc1)c1ccc(C(=O)NCc2ccccc2)cc1	i	x	-5.3%	i	-2.1%
Cc1cc(C(=O)Nc2ccncc2)c(C)o1	i	x	-13.5%	u	1.6%
COCCNC(=O)CSc1nc2ccccc2c(=O)n1CCCC(=O)NCc1ccccc1	i	-9.4%	2.9%	16.4µM*	0.1%
ClCC1NCC(c2ccccc2Cl)c2c1[nH]c1ccccc21 (centres undefined)	u	-9.2%	-8.8%	i	3.66µM*
O=C(C[C@H]1C/C=C\C[C@H](NC(=O)OCC2c3ccccc3-c3ccccc32)C(=O)OC[C@H]2CCCN2C1=O)NCCO	i	20.0%	-7.5%	i	-2.2%
COC(=O)c1ccccc1-c1ccc(/C=N/Nc2nc(N3CCCC3)nc(N3CCCC3)n2)o1	i	u	u	u	u
O=S1(=O)N=C(Oc2ccc(-c3ccccc3)cc2)c2ccccc21	i	x	x	i	x
CC(=O)N(Cc1ccc(Br)cc1)c1ccccc1C(=O)O	i	u	2.59µM*	i	-2.5%
Cc1cc2nc(CCN3CCOCC3)n(S(=O)(=O)c3ccc(C(C)(C)C)cc3)c2cc1C	i	20.6µM*	0.6%	u	-3.5%
